In PubChem BioAssay (NCATS):
Calls of active or inactive are those of the source. Where a call stands in place of a potency, no number is given. The call rests on the fitted dose curve; in most records, active means well fitted inhibition curve with a large enough effect; inconclusive means small, poorly fitted or top-dose-only effect; inactive means flat fitted curve, though single readings scatter.
Potency means the concentration at half of the fitted maximal effect.

The compounds below were run against Luciferin 4-monooxygenase (Photinus pyralis) (UniProt P08659) (assay: Primary firefly luciferase (FLuc) qHTS assay for identification of artifact compounds. (AID 1845220; further: nearly all actives have a fitted effect of over 60% in size)). Conditions: purified firefly luciferase, luminescence, 5 min; series mostly up to 54.1 µM.
Excerpt: PI: Alexander Tropsha Ph.D.
UNC Eshelman School of Pharmacy
University of North Carolina, Chapel Hill, North Carolina
Hits from high-throughput screening (HTS) of chemical libraries are often false positives due to their interference with the assay detection technology. In response to this problem, we generated the largest publicly available library of chemical liabilities and developed a free webtool to predict HTS artifacts, both of which are described herein. More specifically, we generated, curated, and integrated HTS datasets for thiol reactivity, redox activity, and luciferase (firefly and nano) activity. Using these curated datasets, we developed and validated several Quantitative Structure-Interference Relationship (QSIR) models to predict nuisance behavior. […] These models were employed for virtual profiling of the National Center for Advancing Translational Science's (NCATS) in-house library, and 256 compounds for each assay were selected for the experimental validation of nuisance behavior. The BA for these external predictions ranged from 58 to 78% for compounds within the applicability domains of the models. […] The models developed in this study, along with aggregation models previously developed by our group (SCAM Detective) were implemented in "Liability Predictor," an online tool which may be used as part of chemical library design or for triaging HTS hits. Both the models and the curated datasets are publicly available at https://liability.mml.unc.edu/.
SEQUENCE No. (e.g., 1, 2, 3, etc.); […] (e.g., Cells, Incubation, Reagent, etc.); VALUE; DESCRIPTION.
1; Reagent; 3 uL; Luciferase substrate mixture.
2; Compounds and control; 16 nL; Kalypsis pin tool (Wako USA) equipped with a 1536-well pin head.
4; Reagent; 1 uL; Luciferase enzyme.
6; Detection; Luminescence, ViewLux microplate reader.
NOTES (numbers refer to Sequence numbers above)
1. 3 uL of luciferase substrate mixture containing D-luciferin and ATP (final concentrations of 10 uM and 10 uM, respectively) in assay buffer (10 mM Mg-acetate, 0.01% Tween-20, 0.05% bovine serum albumin, 50 mM Tris acetate, pH 7.6) was dispensed into all wells of a 1536-well assay plate (solid-bottom white plate; Greiner Bio One, Monroe, NC).
2. A Wako Pin-tool (Wako Automation, Richmond, VA) was used to transfer 16 nL of compounds (consisting of 7-plates in qHTS format, final concentration range 18.3 nM to 114 uM) or control PTC124 (final concentration range 1.22 nM to 40 uM).
3. 15 min. incubation at room temperature protected from light.
4. 1 uL of luciferase enzyme (final concentration 10 nM, Photinus pyralis luciferase) or buffer was dispensed for a final assay volume of 4 uL.
5. Plates were centrifuged (121xg, 15 seconds) and incubated for 5 minutes.
6. Samples were read for luminescence on a ViewLux CCD imager (PerkinElmer). Data were normalized to no-enzyme (0% activity) and no-inhibitor (DMSO; 100%) controls and the resulting percent inhibition data were fitted to a 4-parameter Hill equation using NCATS in-house software.
In the case of `COc1cc(-n2cnc3cc(-c4ccc(Cl)cc4)sc3c2=O)ccc1OCCN1CCCC1`, the Potency is reported as “inactive”. `CCCOc1ccc(S(=O)(=O)N2CCN(CCO)CC2)cc1-c1nc2c(CCC)cn(CC)c2c(=O)[nH]1` was tested, and the Potency was “inactive”. For `O=C(Nc1cc(C(F)(F)F)cc(C(F)(F)F)c1)c1cnc(Cl)nc1C(F)(F)F`, the Potency was “inactive”. With `CC(=O)Nc1cccc(-c2csc(Nc3cc(C)ccn3)n2)c1` the Potency was 3.01 µM (active). For `CNS(=O)(=O)c1ccccc1Nc1nc(Nc2ccc(N3CCN(C)CC3)cc2OC)ncc1Br`, the Potency was “inactive”. `CO[C@H]1C[C@@H]2CC[C@@H](C)[C@@](O)(O2)C(=O)C(=O)N2CCCC[C@H]2C(=O)O[C@H]([C@@H](C)C[C@@H]2CC[C@@H](O)[C@H](OC)C2)CC(=O)[C@H](C)/C=C(\C)[C@@H](O)[C@@H](OC)C(=O)[C@H](C)C[C@H](C)/C=C/C=C/C=C/1C` was tested, and the Potency was “inactive”. In the case of `CC(C)n1c(=O)c(C(=O)NC2CC3CCC(C2)N3C[C@@H](O)CN(C)S(C)(=O)=O)cc2ccccc21` (stereo not given in full), the Potency is reported as “inactive”. In the case of `C=C1CC[C@@H]2[C@](C)(CO)[C@H](O)CC[C@@]2(C)[C@@H]1CC(O)C1=CCOC1=O` (stereo not given in full), the Potency is reported as “inactive”. `COC1=CC(=O)C[C@@H](C)[C@@]12Oc1c(Cl)c(OC)cc(OC)c1C2=O` was tested, and the Potency was “inactive”. For `NC(=O)c1ccccc1Nc1ccnc(Nc2cccc(O)c2)n1`, the Potency was “inactive”. `CCOC(=O)N1c2ccc(C(F)(F)F)cc2C(N(Cc2cc(C(F)(F)F)cc(C(F)(F)F)c2)C(=O)OC)CC1CC` (stereo not given) was tested, and the Potency was “inactive”. `CC(=O)O[C@H]1CC2C(COC(=O)CC(C)C)=CO[C@@H](OC(=O)CC(C)C)C2[C@]12CO2` (stereo not given in full) was tested, and the Potency was “inactive”. `C[C@@H](O[C@H]1OCCN(Cc2nn(P(=O)(O)O)c(=O)[nH]2)[C@H]1c1ccc(F)cc1)c1cc(C(F)(F)F)cc(C(F)(F)F)c1` was tested, and the Potency was “inactive”. `COc1cc(N2CCC(N3CCN(C)CC3)CC2)ccc1Nc1ncc(Cl)c(Nc2ccccc2P(C)(C)=O)n1` was tested, and the Potency was “inactive”. In the case of `CC(=O)O[C@@H]1[C@@H](OC(C)=O)[C@H](C)O[C@@H](O[C@H]2[C@@H]3C=CO[C@@H](O[C@@H]4O[C@H](CO)[C@@H](O)[C@H](O)[C@H]4O)[C@@H]3[C@@]3(CO)O[C@@H]23)[C@@H]1OC(=O)/C=C/c1ccccc1`, the Potency is reported as “inactive”. In the case of `COc1c(C(C)C)c(O)c(O)c2c1C(OC)[C@H]1OC(=O)[C@@]23CCCC(C)(C)[C@H]13` (stereo not given in full), the Potency is reported as “inactive”. For `CC(=O)Nc1nc(C)c(-c2nc(N3CCCC(O)C3)no2)s1` (stereo not given), the Potency was “inactive”. With `Cc1ccc(-c2ncccn2)c(C(=O)N2C[C@H](COc3ccc(F)cn3)CC[C@H]2C)c1` the Potency was “inactive”. For `CCCc1cc(C)n(C)c(=O)c1CN(C)C(=O)c1cc(-c2ccc(N3CCN(C(C)C)CC3)nc2)cc2c1cnn2C(C)C`, the Potency was “inactive”. For `Cc1ccc(OC[C@H](O)[C@H](C)NC(C)C)c2c1CCC2`, the Potency was “inactive”. With `CCC(C)CC(=O)OC1C(=O)C(CO)=CC(O)C1C(C)C` (stereo not given) the Potency was “inactive”. In the case of `COc1cc2c(c(OC)c1CC=C(C)C)C[C@H](c1ccc(O)c(CC=C(C)C)c1O)CO2`, the Potency is reported as “inactive”. For `O=C1c2ccc(Nc3ccc(F)cc3F)cc2CCc2ccc(OCC(O)CO)cc21` (stereo not given), the Potency was “inactive”. With `CC(C)c1ccc(NC(=O)c2cccs2)c(-c2nc3ccccc3[nH]c2=O)c1` the Potency was “inactive”. In the case of `C=C1/C(=C/C=C2\CCC[C@]3(C)[C@@H]([C@H](C)CC[C@@H](O)C(C)(C)O)CC[C@@H]23)C[C@@H](O)C[C@@H]1O`, the Potency is reported as “inactive”. `CCOc1ccc(-n2c(C(C)N(Cc3cccnc3)C(=O)Cc3ccc(F)c(C(F)(F)F)c3)nc3ncccc3c2=O)cc1` (stereo not given) was tested, and the Potency was “inactive”. For `Cc1nc2ccc(CN(C)c3ccc(C(=O)NC(CCC(=O)O)C(=O)O)s3)cc2c(=O)[nH]1` (stereo not given), the Potency was “inactive”. For `CC(C)NCCCn1c(Sc2cc3c(cc2I)OCO3)nc2c(N)ncnc21`, the Potency was “inactive”. `COc1ccc(OC)c(-c2ccc(NC(=O)c3ccncc3F)cc2)c1` was tested, and the Potency was “inactive”. With `O=C1Cc2c([nH]c3ccc(Br)cc23)-c2ncccc2N1` the Potency was “inactive”. In the case of `CCC(C(C)O)n1ncn(-c2ccc(N3CCN(c4ccc(OCC5COC(Cn6cncn6)(c6ccc(F)cc6F)C5)cc4)CC3)cc2)c1=O` (stereo not given), the Potency is reported as “inactive”. `C/C1=C\CCC2=CC(OC2=O)C(C)(C)/C=C/C1=O` (stereo not given) was tested, and the Potency was “inactive”. `COC1CC(=O)C23C(=O)NC(CC(C)C)C2C(C)C(C)=CC3/C=C(\C)CCCC1O` (stereo not given) was tested, and the Potency was “inactive”. In the case of `O=c1[nH]c2ccccc2n1CCN1CCN(c2cccc(C(F)(F)F)c2)CC1`, the Potency is reported as “inactive”. In the case of `Cc1ccc(C(=O)Nc2ccc(CN3CCN(C)CC3)c(C(F)(F)F)c2)cc1C#Cc1cnc2[nH]ncc2c1`, the Potency is reported as 23.9 µM (active). With `O=S(=O)(c1ccccc1)N(CC(F)(F)F)c1ccc(C(O)(C(F)(F)F)C(F)(F)F)cc1` the Potency was “inactive”. For `CCC(C)C(=O)OC1C(C)C2(O)C(C=C(CO)CC3(O)C(=O)C(C)=CC32)C2C(C)(C)C12OC(=O)C(C)C` (stereo not given), the Potency was “inactive”. `CC(=O)C1=C(O)C=C2Oc3c(C(C)=O)c(O)c(C)c(O)c3[C@]2(C)C1=O` was tested, and the Potency was “inactive”. `O=C(Nc1ccc2[nH]c(=O)oc2c1)C(=O)N1CCC(Cc2ccc(F)cc2)CC1` was tested, and the Potency was “inactive”. In the case of `NS(=O)(=O)Nc1ncnc(OCCOc2ncc(Br)cn2)c1-c1ccc(Br)cc1`, the Potency is reported as “inactive”.
